Results on 43 sequences are retold here after the supplement of paper PMC3545927.

The list shows a part of the results. No count for the full screen is at hand.

The experiment has as its target furin, P09958. The experiment in a line: furin cleavage Z-score vs untreated control; higher = more cleavage, active = 3.5 or more, inactive = 1 or less, 8 variable residues between constant flanks. An outline of the steps: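 Cleavage by purified furin was measured on 8-mer peptides fused to a cDNA oligonucleotide and held on magnetic beads by their N-terminus. Reactions (0.01 ml, 1:10 enzyme:substrate) ran 7.5, 15 or 30 min in 50 mM HEPES pH 7.5 with CaCl2 and NaCl. Released DNA was adapter-tagged by PCR and sequenced, with read counts giving abundance. Log counts versus furin-free reactions were lowess-adjusted and scaled by median absolute deviation to give the cleavage Z-score.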

Chain of furin, P09958 (P09958 whole entry, the tested form may be a part): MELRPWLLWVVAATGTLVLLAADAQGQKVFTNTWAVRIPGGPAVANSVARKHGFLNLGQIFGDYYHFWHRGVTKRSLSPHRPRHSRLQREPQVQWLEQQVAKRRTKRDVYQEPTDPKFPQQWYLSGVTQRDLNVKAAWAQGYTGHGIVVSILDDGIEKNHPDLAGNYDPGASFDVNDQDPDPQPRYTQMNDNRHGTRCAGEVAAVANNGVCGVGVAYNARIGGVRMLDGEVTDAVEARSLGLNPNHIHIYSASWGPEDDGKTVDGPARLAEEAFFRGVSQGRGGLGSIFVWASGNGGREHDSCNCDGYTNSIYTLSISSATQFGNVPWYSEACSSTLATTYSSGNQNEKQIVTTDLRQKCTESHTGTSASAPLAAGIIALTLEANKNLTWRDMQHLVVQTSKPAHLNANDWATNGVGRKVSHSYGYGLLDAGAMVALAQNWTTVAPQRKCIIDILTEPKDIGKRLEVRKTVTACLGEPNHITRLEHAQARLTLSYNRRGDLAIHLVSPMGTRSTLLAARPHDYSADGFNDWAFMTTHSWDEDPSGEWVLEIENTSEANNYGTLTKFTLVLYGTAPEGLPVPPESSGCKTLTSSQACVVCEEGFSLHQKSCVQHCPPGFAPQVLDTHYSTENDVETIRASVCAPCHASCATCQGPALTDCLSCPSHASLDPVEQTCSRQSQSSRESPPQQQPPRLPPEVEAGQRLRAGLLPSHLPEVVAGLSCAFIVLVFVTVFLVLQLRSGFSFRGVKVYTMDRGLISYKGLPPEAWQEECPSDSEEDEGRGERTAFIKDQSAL

Take CALVAFKIMSAGNASASA [HC1092]: the “furin cleavage Z-score” value is -0.725 (inactive) (7.5 min), -0.454 (inactive) (15 min) and -0.368 (inactive) (30 min).
On to CASSSRRSRSAGNASASA [FS-1615], for which the “furin cleavage Z-score” value reads like this: (7.5 min) 7.43 (active); (15 min) 8.67 (active); (30 min) 6.73 (active).
Regarding CASSREKRRSAGNASASA [FS-1285], the “furin cleavage Z-score” value was 0.453 (inactive) (7.5 min), 0.575 (inactive) (15 min) and 2.39 (30 min).
Turning to CAAPSRRSRSAGNASASA [FS-216], the “furin cleavage Z-score” value is 9.21 (active) (7.5 min), 8.84 (active) (15 min) and 7.91 (active) (30 min).
On the same counts, the results for CAKHSRRRRSAGNASASA [FS-174] are 10.9 (active), 10.7 (active) and 6.68 (active).
On the same counts, the results for CASSSRRRRSAGNASASA [FS-1286] are 9.8 (active), 8.59 (active) and 7.58 (active).
On the same counts, the results for CAMEECSRHLAGNASASA [HC1733] are 0.727 (inactive), 0.671 (inactive) and 1.88.
For CAALTGTYVYAGNASASA [HC632], the “furin cleavage Z-score” value is 1.19 (7.5 min), -0.31 (inactive) (15 min) and -0.691 (inactive) (30 min).
In the case of CAKPDYEPPVAGNASASA [HC1312], the “furin cleavage Z-score” value (7.5 min) is 0.808 (inactive), the “furin cleavage Z-score” value (15 min) was -0.123 (inactive) and the “furin cleavage Z-score” value (30 min) is 0.46 (inactive).
Take CAEVPCHYPSAGNASASA [HC2369]: the “furin cleavage Z-score” value is, setting by setting: (7.5 min) 0.223 (inactive); (15 min) 1.34; (30 min) 1.34.
As for CAVVWCSMSYAGNASASA [HC2028], the “furin cleavage Z-score” value is 0.181 (inactive) (7.5 min), 0.241 (inactive) (15 min) and 0.133 (inactive) (30 min).
On the same counts, the results for CAVQYLYGVGAGNASASA [HC510] are -0.596 (inactive), -1.07 (inactive) and -0.127 (inactive).
On the same counts, the results for CANEECSQHLAGNASASA [HC1681] are 0.726 (inactive), 1.58 and -0.0685 (inactive).
For the sequence CATTPCSMSWAGNASASA [HC1886], the “furin cleavage Z-score” value runs as follows: (7.5 min) 0.125 (inactive); (15 min) 0.0823 (inactive); (30 min) 0.51 (inactive).
On the same counts, the results for CAFSSREERSAGNASASA [FS-589] are -0.625 (inactive), -0.927 (inactive) and -2.43 (inactive).
Turning to CAGSSRRRRSAGNASASA [FS-1334], the “furin cleavage Z-score” value was 9.7 (active) (7.5 min), 10.8 (active) (15 min) and 6.42 (active) (30 min).
On to CAAPVRRDRSAGNASASA [FS-977], for which the “furin cleavage Z-score” value was 6.44 (active) (7.5 min), 6.02 (active) (15 min) and 5.28 (active) (30 min).
On the same counts, the results for CASDFRRRRSAGNASASA [FS-868] are 9.07 (active), 7.71 (active) and 7.52 (active).
Regarding CAGSSREVRSAGNASASA [FS-29], the “furin cleavage Z-score” value is, setting by setting: (7.5 min) 2.81; (15 min) 4.54 (active); (30 min) 4.54 (active).
On to CADLEDRDRSAGNASASA [HC487], for which the “furin cleavage Z-score” value (7.5 min) was -0.326 (inactive), the “furin cleavage Z-score” value (15 min) is -1.64 (inactive) and the “furin cleavage Z-score” value (30 min) was -1.38 (inactive).
On the same counts, the results for CAGSSRLDRSAGNASASA [FS-1208] are 1.21, 1.38 and 0.97 (inactive).
On the same counts, the results for CALEQALDCEAGNASASA [HC1590] are -1.94 (inactive), 0.416 (inactive) and -0.45 (inactive).
On the same counts, the results for CAGLVPRGSAAGNASASA [TR1] are 0.366 (inactive), -0.466 (inactive) and -0.254 (inactive).
On to CAMEEQSQHLAGNASASA [HC19], for which the “furin cleavage Z-score” value is 0.113 (inactive) (7.5 min), 0.699 (inactive) (15 min) and 0.674 (inactive) (30 min).
On the same counts, the results for CAAIPLEVIKAGNASASA [HC850] are -0.209 (inactive), 0.792 (inactive) and -0.386 (inactive).
On the same counts, the results for CAPSRRVKRSAGNASASA [FS-1149] are 8.11 (active), 7.59 (active) and 5 (active).
On the same counts, the results for CAPTHYVPESAGNASASA [HC1126] are 1.82, -1.79 (inactive) and 0.876 (inactive).
As to CALQRRKKKGAGNASASA [FS-1643], the “furin cleavage Z-score” value was -0.863 (inactive) (7.5 min), -0.718 (inactive) (15 min) and 0.433 (inactive) (30 min).
On the same counts, the results for CAGFRRFKRSAGNASASA [FS-240] are 8.1 (active), 5.19 (active) and 7.05 (active).
On the same counts, the results for CAGFRRSMDQAGNASASA [FS-2860] are -0.496 (inactive), -0.187 (inactive) and 0.074 (inactive).
On the same counts, the results for CALQRRVKRSAGNASASA [FS-1463] are 3.17, 3.78 (active) and 1.92.
On to CANQLRVKRSAGNASASA [FS-554], for which the “furin cleavage Z-score” value was 5.48 (active) (7.5 min), 5 (active) (15 min) and 3.97 (active) (30 min).
As to CAEVVTSAWVAGNASASA [HC2203], the “furin cleavage Z-score” value runs as follows: (7.5 min) -1.33 (inactive); (15 min) -0.0621 (inactive); (30 min) -0.753 (inactive).
On the same counts, the results for CASTTSRSACAGNASASA [HC1390] are 0.133 (inactive), -0.0614 (inactive) and -0.754 (inactive).
On the same counts, the results for CALAGLSTLPAGNASASA [HC1048] are 0.519 (inactive), 1.63 and 0.445 (inactive).
On the same counts, the results for CALKATCTANAGNASASA [HC1266] are 0.615 (inactive), 2.96 and 1.42.
For CARTGKVKRSAGNASASA [FS-497], the “furin cleavage Z-score” value was 10.7 (active) (7.5 min), 9.35 (active) (15 min) and 8.07 (active) (30 min).
On the same counts, the results for CAKLFRVKRSAGNASASA [FS-1220] are 11.7 (active), 10.7 (active) and 8.14 (active).
As for CACWRRMKRSAGNASASA [FS-1113], the “furin cleavage Z-score” value is, setting by setting: (7.5 min) 9.77 (active); (15 min) 10.5 (active); (30 min) 7.93 (active).
As to CAECYDAGCAAGNASASA [HC920], the “furin cleavage Z-score” value runs as follows: (7.5 min) -0.745 (inactive); (15 min) 0.00773 (inactive); (30 min) -0.466 (inactive).
On the same counts, the results for CAGCPLPPPKAGNASASA [HC1317] are 0.693 (inactive), -0.374 (inactive) and -0.0504 (inactive).
Turning to CAVVPRGVNLAGNASASA [TR7], the “furin cleavage Z-score” value (7.5 min) is 1.05, the “furin cleavage Z-score” value (15 min) was -0.803 (inactive) and the “furin cleavage Z-score” value (30 min) is 1.14.
Regarding CAMEERSQHLAGNASASA [HC10], the “furin cleavage Z-score” value by setting is: (7.5 min) -0.0717 (inactive); (15 min) -0.428 (inactive); (30 min) 1.49.
